VACV Venus inh: vaccinia inhibition (Venus reporter); Vaccinia virus Venus reporter expression, fluorescence; 330,000 tested, 0.46% active; Potency, µM (top dose mostly 36.5 µM), for the others: at the highest dose activity change, negative = inhibition, actives largely listed as inhibitors; calls by dose curve; tested in A549 cells; note: nearly all actives have a fitted effect of over 30% in size
Marburg entry inh: blocks Marburg virus binding to or entry into cells. 300,000 tested, 1.8% active. Marburg virus pseudotyped entry inhibition, cell reporter. AID 540276. Potency, µM (titrated, usually from 37.8 µM), for inactives: at the highest dose activity change, negative = inhibition, usual class: inhibitors; calls by dose curve; tested in HEK293 cells
LASV entry inh: blocks Lassa virus binding to or entry into cells | Potency, µM (titrated, usually from 37.9 µM), for the others: at the top dose activity change, negative = inhibition, most hits filed as inhibitors | 300,000 tested, 1.2% active | Lassa virus pseudotype entry inhibition, cell reporter; calls by dose curve; tested in HEK293 cells; note: nearly all actives have a fitted effect of over 50% in size
HCV inh: blocks hepatitis C virus; Huh7.5.1 HCVcc-Cre infection, luciferase reporter, 44 h; Potency, µM (top dose mostly 41.8 µM), inactives show at the top dose activity change, negative = inhibition, hits mostly inhibitors; 340,000 tested, 3.4% active; AID 651820; active = well fitted inhibition curve with a large enough effect; inconclusive = small, poorly fitted or top-dose-only effect, or another doubt; inactive = no such curve, though single readings can be large or run the other way
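Whole-lifecycle infectious HCVcc-Cre system; cells 1,000/well, compound then virus (~0.5 moi) added 4 h after plating, 44 h culture. Luciferase read 15 sec following 15 min substrate incubation, room temp.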
FMDV antiviral: foot and mouth disease virus antiviral activity. FMDV antiviral cell-based qHTS. Potency, µM (highest dose often 57.9 µM), without a hit: at the highest dose activity change, negative = inhibition, actives largely listed as inhibitors. 410,000 tested, 1.2% active; calls by dose curve; tested in HEK293T cells; note: read-out not given here; nearly all actives have a fitted effect of over 45% in size
Vaccinia mCherry: inhibitors of vaccinia virus infection (mCherry reporter signal); AID 720579; Vaccinia virus mCherry reporter infection, fluorescence; 310,000 tested, 0.63% active; Potency, µM (top dose mostly 36.5 µM), inactives show at the top dose activity change, negative = inhibition, actives largely listed as inhibitors; calls by dose curve; tested in A549 cells; note: nearly all actives have a fitted effect of over 35% in size
* = called active by the depositor; [ ] = another dose, or the depositor's remark. Only some compounds are listed: those with a hit (about 5.3% of all), similar ones and a draw of the others. % is set by controls: 0 for no effect and ±100 for the full control effect; potency is the fitted concentration of half-maximal effect.

Screening CN(Cc1ccc(OC(F)F)cc1)C(=O)C1CCN(S(=O)(=O)c2ccc3c(c2)OCCO3)CC1 returned HCV inh 6.31µM* and FMDV antiviral inconclusive.
Screening CC(C)(C)c1ccc(NC(=O)COC(=O)C2(C)CC2(Cl)Cl)cc1 (stereo not given) returned HCV inh 11.2µM* and FMDV antiviral 19.7%.
Screening Cc1ccc(S(=O)(=O)NC(=O)C2(C)CCN2C(=O)Cc2ccc(Cl)cc2Cl)cc1 (stereo not given) returned VACV Venus inh -4.3%, FMDV antiviral -8.3% and Vaccinia mCherry -5.7%.
Screening COc1ccc(S(=O)(=O)NN(C)C)cc1N(C)S(=O)(=O)c1ccc(Cl)cc1 returned VACV Venus inh -4.3%, Marburg entry inh 24.1%, LASV entry inh 7.5%, HCV inh 5.2%, FMDV antiviral -6.6% and Vaccinia mCherry inactive.
`O=C(Nc1cccc2ccccc12)OC1C=CS(=O)(=O)C1` (stereo not given) gave VACV Venus inh inconclusive, Marburg entry inh -20.9%, LASV entry inh -18.0%, HCV inh inconclusive, FMDV antiviral -16.6% and Vaccinia mCherry 11.2µM*.
Screening CCOC(=O)c1c(NC(=O)c2ccc(-n3cnnn3)cc2)sc2c1CCCC2 returned VACV Venus inh -8.3%, Marburg entry inh inconclusive, LASV entry inh 15.8µM*, HCV inh inconclusive, FMDV antiviral -24.8% and Vaccinia mCherry -12.4%.
O=C(Nc1ccccc1)N1CCN(c2ccc(C(F)(F)F)cn2)CC1 was read as Marburg entry inh -20.1%, LASV entry inh 3.5%, HCV inh inconclusive and FMDV antiviral inconclusive.
For CC(C)N(C(=O)N1CCN(c2ccnc3cc(Cl)ccc23)CC1)C(C)C the results were VACV Venus inh -8.7%, Marburg entry inh inconclusive, LASV entry inh 11.2µM*, HCV inh inconclusive, FMDV antiviral inconclusive and Vaccinia mCherry -0.8%.
For CCC(C)OC(=O)C1=C(C)NC2=C(C(=O)C(C(=O)OC)C(C)C2)C1c1ccc(N(C)C)cc1 (stereo not given) the results were Marburg entry inh 6.5%, LASV entry inh 12.6%, HCV inh inconclusive and FMDV antiviral 35.6%.
`O=C(CSc1nnc(-c2ccco2)c(-c2ccco2)n1)c1ccccc1` gave VACV Venus inh -0.2%, Marburg entry inh 0.5%[46.1 µM], LASV entry inh 15.8%, HCV inh 2.82µM*, FMDV antiviral -19.5% and Vaccinia mCherry -27.1%.
For CSc1ccc(CN2CCC(CO)(Cc3ccc(Cl)cc3)CC2)cc1 the results were VACV Venus inh 13.9%, Marburg entry inh inconclusive, LASV entry inh 12.6µM*, HCV inh inconclusive, FMDV antiviral inconclusive and Vaccinia mCherry -5.8%.
Screening O=C(CSc1nc2ccccc2c(=O)[nH]1)c1cccs1 returned VACV Venus inh -17.6%, Marburg entry inh -0.9%, LASV entry inh 15.1%, HCV inh 4.2%, FMDV antiviral 25.6% and Vaccinia mCherry -2.5%[1.46 µM].
`Fc1ccc(NC(=S)N2CCCN(c3ccc(C(F)(F)F)cn3)CC2)c(F)c1` gave HCV inh 0.501µM* and FMDV antiviral inconclusive.
Screening CCOC(=O)N1CCN(S(=O)(=O)/C=C/c2ccccc2)CC1 returned Marburg entry inh inconclusive, LASV entry inh 0.0%, HCV inh 5.8% and FMDV antiviral -12.0%.
Cc1ccc(CS(=O)(=O)CCC(=O)NCCc2ccccc2)cc1 was read as VACV Venus inh -20.8%, Marburg entry inh 15.1%, LASV entry inh inconclusive, HCV inh 5.62µM*, FMDV antiviral 12.1% and Vaccinia mCherry -11.6%.
CS(=O)(=O)c1ccc(CNC(=O)C2(C(F)(F)F)CC(CCCO)CCCO2)cc1 (stereo not given) was read as VACV Venus inh inconclusive, HCV inh inconclusive, FMDV antiviral 0.0% and Vaccinia mCherry 11.2µM*.
`COc1cc(CN2CCc3ccccc3C2)ccc1O` gave HCV inh inconclusive and FMDV antiviral 31.6µM*.
COc1ccc(C(=O)C2CCCN(Cc3cccn3-c3ccc(Cl)cn3)C2)c(OC)c1 (stereo not given) was read as VACV Venus inh -27.9%, Marburg entry inh inconclusive, LASV entry inh inconclusive, HCV inh 8.91µM*, FMDV antiviral 20µM* and Vaccinia mCherry -16.4%.
CCOC(=O)Cc1csc(N/N=C/c2cccc([N+](=O)[O-])c2)n1 was read as VACV Venus inh -18.4%, Marburg entry inh -20.4%[46.1 µM], LASV entry inh -25.4%, HCV inh inconclusive, FMDV antiviral 0.0% and Vaccinia mCherry -21.6%.
CCOc1cc(CNC2CCCC2)ccc1OCc1ccccc1Cl was read as HCV inh 3.16µM* and FMDV antiviral inconclusive.
`CNC(=O)Nc1ccc(C(=O)N/N=C\C23CC[C@@H](O)CC2(O)CC[C@@H]2[C@@H]3CCC3(C)C(C4=CC(=O)OC4)CCC23O)cc1` (stereo not given in full) gave VACV Venus inh inconclusive, HCV inh 6.3%, FMDV antiviral -15.3% and Vaccinia mCherry 12.6µM*.
Screening CCOc1ncccc1C(=O)OC(C)C(=O)Nc1ccc(Cl)cn1 (stereo not given) returned HCV inh -25.5% and FMDV antiviral -7.3%.
`CC(=O)Nc1nc2cc3c(cc2s1)OCO3` gave VACV Venus inh 3.4%, HCV inh 8.1%, FMDV antiviral 46.9% and Vaccinia mCherry -19.5%.
CC(=O)c1ccc(C(=O)NCC2Cc3cccc(-c4ncccn4)c3O2)cc1 (stereo not given) was read as VACV Venus inh 5.2%, FMDV antiviral 5.9% and Vaccinia mCherry -10.3%.
Screening COc1cccc(N(C(=O)c2cnccn2)C(C(=O)NC2CCCCC2)c2ccc(Cl)cc2)c1 (stereo not given) returned VACV Venus inh -25.8%, Marburg entry inh -7.1%, LASV entry inh -17.0%, HCV inh 5.5%, FMDV antiviral 8.1% and Vaccinia mCherry -23.7%.
O=C(NCCc1cccs1)c1ccc(Cl)cc1 was read as VACV Venus inh -27.3%, Marburg entry inh inconclusive, LASV entry inh 5.62µM*, HCV inh -19.5%, FMDV antiviral -10.2% and Vaccinia mCherry -7.1%.
`CCCn1c(=O)c2sccc2n2c(CCCC(=O)N3CCN(c4cccc(Cl)c4)CC3)nnc12` gave VACV Venus inh -0.4%, LASV entry inh -8.3%[46.1 µM], FMDV antiviral -22.3% and Vaccinia mCherry -12.0%.
Screening CNCCC(Oc1ccccc1C)c1ccccc1 (stereo not given) returned Marburg entry inh 14.1µM* and LASV entry inh inconclusive.
For Cc1cccc(C(=O)Nc2ccc(C(=O)OCc3cc(=O)n4nc(CC(C)C)sc4n3)cc2)c1 the results were VACV Venus inh -15.1%, LASV entry inh 9.3%[46.1 µM], FMDV antiviral 30.2% and Vaccinia mCherry -14.8%.
Screening Nc1ccc(Br)c2c1C(=O)c1ccccc1C2=O returned VACV Venus inh 46.5%, Marburg entry inh 39.6%, LASV entry inh 1.2%, HCV inh 10µM*, FMDV antiviral 2.3% and Vaccinia mCherry 26.0%.
